# Data taken from PubChem BioAssay (NCI).
# This is part of a sample that, as a whole, favours compounds with a hit. Of some 83,000 tested, about 20% had one in any assay.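 Single-concentration screen, 48 h exposure, 96-well plates. Endpoint: percent growth. Below 10 = active.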 Unmarked numbers belong to inactive results. Calls of active or inactive are those of the source.
# Test system: UO-31 renal
# Experiment: NCI-60 one-dose screen, 48 h (100 = growth as untreated, 0 = no growth, -100 = all killed)
# Conditions: 10 µM unless noted
# Method: Growth inhibition of the UO-31 human tumor cell line is measured as a screen for anti-cancer activity. Cells are grown in 96 well plates and exposed to the test compound for 48 hours. Compounds are tested at a single concentration, which is 10^-5 M for most compounds. The reported endpoint is percent growth (GI% or GIPRCNT), where numbers from 0 - 100% represent growth inhibition, and numbers from -100% - 0 represent cell death. For example, a value of 40 represents 60% growth inhibition. A value of 0 means no net growth occurred over the course of the experiment. A value of -40 indicates 40% of cells at the beginning of the experiment died by the end of the experiment. A value of -100 means all cells are dead at the end of the experiment.
# NCI-60 Human Tumor Cell Lines Screen was performed using the standard one-dose NCI protocol, which is described in more detail at https://dtp.cancer.gov/discovery_development/nci-60/default.htm.
# Compounds with GIPRCNT values below 10 were considered active. Activity score was based on GIPRCNT using the following formula: […]
# Score is 0 for GIPRCNT values of 100 or above, 50 for GIPRCNT values of 0, and 100 for GIPRCNT values of -100.
row,Compound,growth
1,CC(=O)O[C@H]1CC[C@@]2(C)C(=CC[C@@H]3[C@@H]2CC[C@]2(C)C(c4cccnc4)=CC[C@@H]32)C1,33.5%
2,CSc1nc2nc3c(c(-c4ccc(C)cc4)c2c(=O)[nH]1)CN(C)C/C3=C\c1ccc(C)cc1,86.1%
3,O=Cc1ncc(-c2ccc(C(F)(F)F)cc2)c(NC2CCCCCC2)n1,-90.8% [100 µM] (active)
4,N=C1c2nc3n(c2C(=O)c2nc4n(c21)CCCCC4)CCCCC3,83.6%
5,Nc1nc2c(c(=O)[nH]1)C1(C(=O)Nc3ccccc31)c1c(nc(N)[nH]c1=O)N2,86.7%
6,Cc1cc(C)cc(S(=O)(=O)n2ccc(-c3ccc4c(c3)CCC(C)(C)O4)n2)c1,75%
7,Clc1ccc2c(c1)C(Br)c1cc(Cl)cc(Cl)c1-2 (stereo not given),76.6%
8,O=C1C(=O)/C(=C/c2ccccc2)CCCCCC/C1=C/c1ccccc1,30.9%
9,COc1ccc(NC(=O)c2ccccc2-c2ccccc2)c(C(N)=O)c1,40.1%
10,COc1ccc(C2CC(c3ccc(Nc4ccnc5cc(Cl)ccc45)cc3)=NN2C(C)=O)cc1 (stereo not given),64.7%
11,Clc1ccc2[nH]cc(-c3cncn3CCc3ccccc3)c2c1,42.2%
12,Clc1ccc2nc(CI)c(CI)nc2c1,-31.8% (active)
13,N/C(=N\c1nc2ccccc2s1)NC(=O)Nc1ccccc1Cl,54.2%
14,C[C@H]1C(=O)N2c3ccccc3[C@@]3(O)C[C@@H](n4cnc5ccccc5c4=O)C(=O)N1[C@@H]23,86.5%
15,Cn1c(N2N=C(c3ccc(Cl)cc3)CC2c2ccccc2)nc(-c2ccccc2)c(C#N)c1=O (stereo not given),60.5%
16,Cc1ccccc1NC(=O)NC(CC(N)=O)c1ccc2c(c1)nc(-c1cccc(Oc3ccc(C(C)(C)C)cc3)c1)n2CCCN1CCCCC1C (stereo not given),88.6%
17,C/C(=C\CCc1ccoc1)CC/C=C(\C)CCCC1COC(=O)C1 (stereo not given),78.8%
18,COc1cc(-c2n[nH]nc2-c2ccccn2)cc(OC)c1OC,87.7%
19,COC(=O)c1c(NC(=O)CSc2nnnn2-c2ccc(OC)cc2)sc(C)c1C,84.6%
20,O=C(CNC(=O)c1cccc2ccccc12)Nc1ccccc1Oc1ccc(O)cc1,45.2% [5 µM]

row,Compound,growth
1,CC1CN(C2CCCCC2)C(=O)NC1=O (stereo not given),82%
2,COc1cc(C2CC(C3C(=O)N(C)C(=O)N(C)C3=O)=NN2c2cc(Cl)cc(Cl)c2)cc(OC)c1OC (stereo not given),83.2%
3,O=C(CSc1nnc(-c2cc(-c3ccccc3)nc3ccccc23)o1)c1ccc(Br)cc1,83.1%
4,O=C(c1ccccc1)C(CN1CCCCC1)c1ccccc1 (stereo not given),-36.3% (active)
5,NS(=O)(=O)c1cc(C2(O)NC(=O)c3ccccc32)ccc1Cl (stereo not given),76.4%
6,Cc1sc2nc(N3CCCCC3)[nH]c(=O)c2c1C,96%
7,COc1cnc2c(c1)C(=O)c1c-2n(CCCn2ccnc2)c(=O)c2cc(F)ccc12,-77.5% (active)
8,O=C(C(=O)N1CCOCC1)c1cn(CCCn2cc(C(=O)C(=O)N3CCOCC3)c3ccccc32)c2ccccc12,75.3%
9,CCSc1nc(Nc2ccc(S(=O)(=O)Nc3ccon3)cc2)c(C#N)c(-c2cccc(Br)c2)n1,102%
10,CCN1CC2=C(Nc3nc(SC)[nH]c(=O)c3C2c2cc(OC)c(OC)c(OC)c2)/C(=C/c2cc(OC)c(OC)c(OC)c2)C1 (stereo not given),106%
11,C[C@]12CC[C@H](O)CC1=CC[C@@H]1[C@@H]2CC[C@]2(C)C(c3cccnc3)=CC[C@@H]12,36.9%
12,Cc1ccc2c(c1)C(=O)/C(=C\Nc1ccc(C(N)=O)cc1)C(O)O2 (stereo not given),79.3%
13,COc1ccc(CCN2C(=O)CCC3=C2CCCC3=O)cc1OC,81.8%
14,CCSc1nc(-c2ccc(F)cc2)c(C#N)c(=O)[nH]1,125%
15,CN(C)c1ncnc2c1ncn2C1CCCCO1 (stereo not given),73.2%
16,Nc1nc(SCc2cccnc2)c2ncn(C3OC(CO)C(O)C3O)c2n1 (stereo not given),72.7%
17,COc1ccc(C2=NN(C=O)C(c3cccc(Nc4ccnc5cc(Cl)ccc45)c3)C2)cc1 (stereo not given),31.2%
18,O=C(N/N=C/c1cccc(O)c1O)c1ccccc1,4.38% (active)
19,O=[N+]([O-])c1ccc(N=Nc2c(Cl)cc(O)cc2Cl)cc1,-31.5% (active)
20,O=C(Nc1cccc(-n2cc(-c3ccncc3)c(-c3cc(O)cc(Cl)c3)n2)c1)Nc1ccc(Cl)c(Cl)c1,-41.3% (active)
